In the library only some 3.8% were active in any assay of this set; here they are far more common.
CBFb RUNX1 block: qHTS Assay for Compounds Blocking the Interaction Between CBF-beta and RUNX1 for the Treatment of Acute Myeloid Leukemia; Runt-related transcription factor 1 (Homo sapiens) + Core-binding factor subunit beta …; AlphaScreen CBFb-His/RUNX1-biotin binding, biochemical; Potency, µM (highest dose often 59.8 µM), usual class: inhibitors; 230,000 tested, under 10 active
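AlphaScreen binding: CBFb-His and RUNX1-biotin (30 nM each) preincubated 20 min, compound added for 15 min, then nickel and streptavidin beads for 90 min, all at room temperature. Disruption of the interaction by any mechanism counts as activity.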
KCNH2 3.1 block: qHTS for Inhibitors of KCHN2 3.1: Mutant qHTS; Potassium voltage-gated channel subfamily H member 2, brain isoform KCNH2 3.1 (human); U2OS KCNH2 3.1, thallium flux FluxOr; stronger effect = lower value; activity change, % (tested at about 1.8 µM); hit rate 0.95% among 340,000;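 active means maximum activity change below -70%; inconclusive means maximum activity change from -70% to -50%; inactive means maximum activity change above -50%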;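 further: thallium influx rate constant from kinetic fluorescence after stimulation buffer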
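Channel expression came from 3.1 mutant virus (1.77 x 10^8 /mL) applied to suspended U2OS cells for 4 h. Flux was tracked with FluxOr dye plus Red40 quencher, and kinetic rate constants normalized to controls.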
VDR inhibitor: Inhibitors of the vitamin D receptor (VDR): qHTS; Vitamin D3 receptor (Homo sapiens), P11473; VDR-SRC2-3 peptide fluorescence polarization, 2 h; Potency, µM, usual class: inhibitors; hit rate 0.93% among 400,000
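Compounds are added to VDR with labelled SRC2-3 coactivator peptide and held 2 h at room temperature. Inhibition of the VDR–peptide interaction is then read as a change in fluorescence polarization.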
MBNL1-CUG inh: qHTS Assay for Inhibitors of MBNL1-poly(CUG) RNA binding | Muscleblind-like protein 1 (Homo sapiens), Q9NR56 | TR-FRET MBNL1-His/biotin-(CUG)12 binding, 665/545 ratio | Potency, µM (top dose mostly 57.5 µM), hits mostly inhibitors | hit rate 0.036% among 280,000; active means well fitted inhibition curve with a large enough effect in the signal ratio, with a control signal flat, not every such curve was filed as active; inconclusive means small, poorly fitted or top-dose-only effect, or effect the other way, or a change in a side signal; inactive means no such curve, though single readings can be large or run the other way; the % refers to the signal ratio
Target sequence (Q9NR56 whole entry, looked up): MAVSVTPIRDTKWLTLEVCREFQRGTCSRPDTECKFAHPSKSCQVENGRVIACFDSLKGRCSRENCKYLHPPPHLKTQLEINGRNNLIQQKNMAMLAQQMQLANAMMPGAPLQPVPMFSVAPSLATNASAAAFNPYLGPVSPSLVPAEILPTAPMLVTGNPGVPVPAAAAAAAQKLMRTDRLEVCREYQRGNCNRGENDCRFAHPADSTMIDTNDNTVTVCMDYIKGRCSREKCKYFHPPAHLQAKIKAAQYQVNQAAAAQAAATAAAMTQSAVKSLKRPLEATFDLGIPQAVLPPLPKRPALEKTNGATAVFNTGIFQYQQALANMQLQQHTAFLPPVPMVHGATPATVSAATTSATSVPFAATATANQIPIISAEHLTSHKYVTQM
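Compounds (final 92 nM to 58 uM) are added to His-tagged MBNL1 and biotin-(CUG)12, then terbium anti-His antibody and streptavidin-XL665 (5 nM final). After 60 min at room temperature, the 665/545 nm ratio is read.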
KCNH2 WT inh: qHTS for Inhibitors of KCHN2 3.1: Wildtype qHTS; AID 720551, 2013; activity change, % at 1.84 µM; hit rate 0.37% among 340,000; U2OS, BacMam KCNH2, thallium flux FluxOr; stronger effect = lower value;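 active means maximum activity change below -70%; inconclusive means maximum activity change between -70% and -50%; inactive means maximum activity change above -50%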
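U2OS cells transduced with wild-type KCNH2 virus are loaded with FluxOr dye for 45 min, and thallium flux is measured in kinetic reads before and after stimulation buffer. Rate constants are normalized to DMSO controls.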
PLK1 PBD block: qHTS for Inhibitors of PLK1-PDB (polo-like kinase 1 - polo-box domain): Primary Screen. Serine/threonine-protein kinase PLK1 (Homo sapiens), P53350. Plk1 PBD binding of FITC phosphopeptide, fluorescence polarization. Potency, µM, hits mostly inhibitors. hit rate 2.8% among 360,000. AID 720504, 2013; further: series mostly up to about 57 µM; nearly all actives have a fitted effect of over 65% in size
Of the large screens only hits and unclear results are named; the others gave an inactive call. Unless noted, the call rests on the fitted dose curve; in most records, active means well fitted curve in the direction sought with a large enough effect; inconclusive means small, poorly fitted or top-dose-only effect, or another doubt; inactive means no such curve, though single readings can be large; an effect the other way counts as inactive or inconclusive.

N#CC(Sc1ccccn1)c1ccc(Cl)cc1 (stereo unspecified)	VDR inhibitor inconclusive, MBNL1-CUG inh inconclusive, PLK1 PBD block 7.5µM
CCc1nnc(NC(=O)CSc2nnc(-c3ccccc3O)o2)s1	PLK1 PBD block 24µM
CCc1nn2c(=O)cc(COC(=O)COc3ccc(OC)cc3)nc2s1	none (no result: CBFb RUNX1 block, KCNH2 3.1 block, MBNL1-CUG inh, KCNH2 WT inh, PLK1 PBD block)
CCCCCC(=O)Cc1cc(O)cc2c1C(=O)Oc1cc(O)c(C(=O)O)c(CCCCC)c1O2	VDR inhibitor inconclusive, PLK1 PBD block 24µM
Cc1noc(C)c1CSc1ccc(Br)cc1	CBFb RUNX1 block inconclusive, PLK1 PBD block inconclusive
N#Cc1cc2c(nc1SCC(=O)N1CCCCC1)CCCC2	none
O=C1C=C(O)c2ccccc2C1=O	VDR inhibitor 8.9µM (no result: KCNH2 3.1 block, MBNL1-CUG inh, KCNH2 WT inh, PLK1 PBD block)
COc1ccc(OCc2ccc(-c3nc(C#N)c(NC(C)c4ccccc4)o3)o2)cc1 (stereo unspecified)	none (no result: CBFb RUNX1 block, KCNH2 3.1 block, MBNL1-CUG inh, KCNH2 WT inh, PLK1 PBD block)
CC(C)(C)Cc1nnc(NC(=O)CSc2ccccc2)s1	VDR inhibitor 28µM, PLK1 PBD block 5.3µM (no result: CBFb RUNX1 block)
COc1cc(/C=C2\SC(N)=NC2=O)cc(Cl)c1O	MBNL1-CUG inh inconclusive (no result: CBFb RUNX1 block)
CCn1nc(C)c(Br)c1C(=O)Sc1ccccc1Cl	VDR inhibitor inconclusive, PLK1 PBD block 13.4µM
N#CCCN(C(=S)NC(=O)c1ccco1)c1ccccc1F	PLK1 PBD block 30µM
Cc1cccc(-c2csc(NC(=O)c3cnccn3)c2C(=O)OC(C)C)c1	none
Cc1ccc(/C(N)=N/OC(=O)N2c3ccccc3Sc3ccccc32)cc1	KCNH2 WT inh -175.6 (no result: CBFb RUNX1 block, MBNL1-CUG inh)
Cc1ccc(CNc2nc3ccc(Cl)cc3n3nnnc23)cc1	none (no result: CBFb RUNX1 block, KCNH2 3.1 block, MBNL1-CUG inh, KCNH2 WT inh, PLK1 PBD block)
CCn1nnnc1NC(=O)c1cc(OC)c(OC)c(OC)c1	VDR inhibitor inconclusive, PLK1 PBD block 26.7µM
CCCCC[C@]12Cc3cc(OC)c(OC)cc3C(O1)c1c(cc(C)n(-c3ccccc3)c1=O)O2	none (no result: CBFb RUNX1 block, KCNH2 3.1 block, VDR inhibitor, KCNH2 WT inh, PLK1 PBD block)
CC1(C)CC(=O)C(C(c2ccc(F)cc2)C2C(=O)CC(C)(C)CC2=O)C(=O)C1	none
COc1cc(NC(=S)Nc2cccnc2)cc(OC)c1	PLK1 PBD block 23.8µM
Cc1ccccc1/C(N)=N/OC(=O)N1c2ccccc2Sc2ccccc21	none
COc1ccc(C(=O)NC2CC2)cc1OC1CCN(Cc2ccccc2O)CC1	none (no result: CBFb RUNX1 block)
CNCC(=O)Nc1c(C)n[nH]c1C	none
O=c1c2oc3ccccc3c2n(Cc2ccc(Cl)cc2)c(=O)n1Cc1ccccc1	none (no result: CBFb RUNX1 block, KCNH2 3.1 block, MBNL1-CUG inh, KCNH2 WT inh, PLK1 PBD block)
O/N=C/c1cn(-c2ccccc2)nc1-c1ccccc1	none (no result: CBFb RUNX1 block)
CN1CCN(c2ccc(NC(=O)c3ccc(-c4cccc([N+](=O)[O-])c4)o3)cc2)CC1	MBNL1-CUG inh inconclusive
O=C(O)c1ccc(CSc2nc(-c3ccc(Cl)cc3)cc(C(F)(F)F)n2)cc1	PLK1 PBD block 21µM
COc1cc(OC)cc(C(=O)NNC(=O)c2ccc(-n3cncn3)c([N+](=O)[O-])c2)c1	none (no result: CBFb RUNX1 block, MBNL1-CUG inh)
CCOC(=O)c1c(NC(=O)CSc2nc(-c3ccc(OC)cc3)cc(C(F)(F)F)n2)sc(C)c1C	VDR inhibitor 79µM (no result: CBFb RUNX1 block, KCNH2 3.1 block, MBNL1-CUG inh, KCNH2 WT inh, PLK1 PBD block)
COc1ccc2c(c1)[C@H]1[C@H](CO2)[C@H](c2ccccc2)[C@]2(C)C(=O)Nc3cc(Cl)ccc3C(=O)N12	none (no result: CBFb RUNX1 block, MBNL1-CUG inh)
CCCC[C@H]1CCCO[C@@](C(=O)NCCN2CCOCC2)(C(F)(F)F)C1	none (no result: KCNH2 3.1 block, MBNL1-CUG inh, KCNH2 WT inh, PLK1 PBD block)
CCCSc1nnc2c(n1)OC(c1ccc(Br)s1)Nc1ccccc1-2 (stereo unspecified)	none (no result: CBFb RUNX1 block, KCNH2 3.1 block, MBNL1-CUG inh, KCNH2 WT inh, PLK1 PBD block)
COc1ccc(O)c(C(=O)c2cc(SCC(=O)O)c3nc4sc5c(c4c(=O)n3c2)CCCC5)c1	PLK1 PBD block 27µM
O=C(Nc1ccc(NC(=O)C2CC2)cn1)c1ccccc1	none (no result: CBFb RUNX1 block)
